Test results reported in the supplement of paper PMC6555819.

Legend:
Test in all cases: PBM binding z-score (relative to random genomic background probes); higher = stronger binding; sequences stand for … in GC…GCGATTGACAGCGTAGAATGAAGG
[1] = tested on: FXR:RXRa (NR concentration 270 nM, RXRa partner concentration 90 nM)
How it was run: (§1)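 Binding z-scores were set against random background probes. The data came from custom Agilent 4×180K protein-binding microarrays carrying double-stranded probes with 34-nt variable regions, incubated 1 h with ligand-free nuclear receptor dimers. Partner-specific antibodies detected binding, and scanned fluorescence was regression-normalized.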

[2] = tested on: LXRa:RXRa (NR concentration 270 nM, RXRa partner concentration 90 nM)
How it was run: as §1

[3] = tested on: LXRa homodimer (NR concentration 270 nM)
How it was run: as §1

[4] = tested on: LXRb:RXRa (NR concentration 270 nM, RXRa partner concentration 90 nM)
How it was run: as §1

[5] = tested on: LXRb homodimer (NR concentration 270 nM)
How it was run: as §1

[6] = tested on: PPARa:RXRa (NR concentration 270 nM, RXRa partner concentration 90 nM)
How it was run: as §1

[7] = tested on: PPARg:RXRa (NR concentration 180 nM, RXRa partner concentration 90 nM)
How it was run: as §1

[8] = tested on: PPARg:RXRa 270nM:90nM, anti-RXR (NR concentration 270 nM, RXRa partner concentration 90 nM)
How it was run: as §1

[9] = tested on: PPARg:RXRa 30nM:10nM, anti-RXR (NR concentration 30 nM, RXRa partner concentration 10 nM)
How it was run: as §1

[10] = tested on: PPARg:RXRa 90nM:30nM, anti-RXR (NR concentration 90 nM, RXRa partner concentration 30 nM)
How it was run: as §1

[11] = tested on: PPARg:RXRa DBDmut IVT, anti-RXR (DBD mutation: RXRa K156A/R161A, NR concentration 270 nM, RXRa partner concentration 90 nM)
How it was run: as §1

[12] = tested on: PPARg:RXRa IVT, anti-PPARg (NR concentration 270 nM, RXRa partner concentration 90 nM)
How it was run: as §1

[13] = tested on: PPARg DBDmut:RXRa IVT, anti-PPARg (DBD mutation: PPARg1 K132A/R137A, NR concentration 270 nM, RXRa partner concentration 90 nM)
How it was run: as §1

[14] = tested on: PPARg DBDmut IVT, anti-PPARg (DBD mutation: PPARg1 K132A/R137A, NR concentration 270 nM)
How it was run: as §1

[15] = tested on: PPARg homodimer (NR concentration 180 nM)
How it was run: as §1

[16] = tested on: PXR:RXRa (NR concentration 270 nM, RXRa partner concentration 90 nM)
How it was run: as §1

[17] = tested on: PXR homodimer (NR concentration 270 nM)
How it was run: as §1

[18] = tested on: RARa:RXR (NR concentration 270 nM, RXRa partner concentration 90 nM)
How it was run: as §1

[19] = tested on: RARa homodimer (NR concentration 270 nM)
How it was run: as §1

[20] = tested on: RARb:RXRa (NR concentration 270 nM, RXRa partner concentration 90 nM)
How it was run: as §1

Sequence	PBM binding z-score [1]	PBM binding z-score [2]	PBM binding z-score [3]	PBM binding z-score [4]	PBM binding z-score [5]	PBM binding z-score [6]	PBM binding z-score [7]	PBM binding z-score [8]	PBM binding z-score [9]	PBM binding z-score [10]	PBM binding z-score [11]	PBM binding z-score [12]	PBM binding z-score [13]	PBM binding z-score [14]	PBM binding z-score [15]	PBM binding z-score [16]	PBM binding z-score [17]	PBM binding z-score [18]	PBM binding z-score [19]	PBM binding z-score [20]
TCGTATAGGTAATACAGGTGAAAGTCGGCATCTA	0.718	1.21	0.63	0.967	-0.231	1.75	0.665	1.96	2.76	2.39	2.32	2.24	0.787	1.03	0.975	0.742	0.293	0.746	1.16	0.691
GGAACGAGGGCAAAGTCGATAGCATCTGTCGACG	0.356	0.379	-0.902	-0.096	-0.476	1.74	1.97	2.58	0.954	2.36	3.57	3.11	0.306	0.0307	-0.309	0.155	-0.0717	0.0883	-0.247	1.87
TCGAGTAGGTTACCAATGAGGCATTCAGCTTTCT	0.0141	0.677	-0.666	0.0718	-1.38	1	0.215	1.15	1.28	1.22	3.32	2.35	0.0818	-0.605	-0.815	-0.0047	-0.892	0.302	-1.06	0.723
CCTCGGGGGACAACAGGAGGTCAGAGCTGCCAGA	2.56	3.46	1.7	3.52	4.28	3.13	1.01	1.67	0.217	1.17	0.622	1.99	0.461	0.197	1.34	2.74	0.253	2.8	0.259	3.16
GGGACTGGGGCATCAGCAGGTTACCATAACTTAA	0.464	0.607	0.713	1.81	2.25	2.25	3.27	2.6	0.527	1.93	4.49	5.48	0.985	1.98	1.51	1.12	0.678	1.2	0.663	1.33
GCTGCTAGTTCAGGTTGGTCAGCTAACGGGTACG	-0.234	-0.0295	-0.196	-0.351	-0.495	-0.285	-0.479	-0.127	-0.906	-0.226	-0.103	-0.56	-0.826	-0.845	-0.918	-0.166	0.0964	-0.23	-0.341	1.01
GGAACGAGGGCTAGTTGATAGCAGAGTTTGATGG	-0.569	-0.717	-0.679	-0.908	-0.992	-0.745	0.203	-0.227	-0.133	-0.567	0.122	-0.508	-0.313	-0.827	-0.214	-0.534	-0.283	-0.627	-0.525	-0.19
TGTCAAAGTTCAAAGGTACCGTAAGTATCCACAC	6.69	6.28	4.68	4.31	1.83	5.79	7.97	7.18	4.9	6.89	0.615	4.3	1.2	0.655	1.97	5.17	3.76	4.94	0.937	4.89
CGTCGAAGGTCAAAGGTCAGTGAAGAGATGACGG	8.44	6.95	3.31	6.62	1.89	7.42	10.4	8.74	7.87	8.95	3.46	5.8	1.49	1.99	5.11	7.05	1.1	8.65	2.42	5.92
CCTTTTAGTTGACCATAAGGGCAACCGAAGCTCG	0.795	0.621	0.344	0.707	1.3	0.649	0.247	0.669	0.0181	0.427	0.494	1.26	0.935	0.61	1.45	0.87	0.536	0.957	1.78	1.86
TCATATAGGTAAATGCTAGGTGATAGTCCGATCT	0.869	0.734	-0.164	0.564	-0.125	1.2	1.13	2.24	3.56	2.87	4.05	2.45	0.855	0.985	0.409	0.395	0.368	0.797	1.3	0.301
ATATGTACGTTAGCTGGGGTCATTCAGACTAGGC	3.94	3.99	2.29	4.39	1.42	4.07	1.74	2.27	0.566	1.33	0.759	1.55	1.41	1.62	2.55	5.7	3.18	5.82	1.41	2.57
TTACCAAGGTGAAGGACGTTGATCCCTCTGTAGA	0.74	0.584	-0.361	0.414	-0.656	1.21	0.633	1.19	0.789	1.17	1.55	2.11	0.655	-0.0196	0.106	0.213	-0.502	0.474	-0.478	1.26
GCTAGCAGGCCTTTTGGGTCACTCAATGACGGGC	0.126	-0.171	-0.408	0.187	-1.11	0.992	0.209	0.00506	-0.68	-0.138	0.302	0.843	-1.25	-1.51	-0.592	0.137	-0.69	0.937	-0.611	1.06
